According to the supplement of paper PMC11732987, “Enantioselective OTUD7B fragment discovery through chemoproteomics screening and high-throughput optimisation” (Communications Chemistry, 2025):

Legend:
Experiment in all cases: log2 ratio of Biotin-Ahx-Ub-VS probe labelling (fragment/DMSO); higher = less target engagement (more negative = stronger competition), active = hit call of the paper (q ≤ 0.05, log2 ratio ≤ -1)
Settings in all cases: compound concentration: 200 uM; treatment time: 3 h
USP34 = USP34 (UniProt Q70CQ2)
USP34, sequence (Q70CQ2 whole entry, the tested form may be a part): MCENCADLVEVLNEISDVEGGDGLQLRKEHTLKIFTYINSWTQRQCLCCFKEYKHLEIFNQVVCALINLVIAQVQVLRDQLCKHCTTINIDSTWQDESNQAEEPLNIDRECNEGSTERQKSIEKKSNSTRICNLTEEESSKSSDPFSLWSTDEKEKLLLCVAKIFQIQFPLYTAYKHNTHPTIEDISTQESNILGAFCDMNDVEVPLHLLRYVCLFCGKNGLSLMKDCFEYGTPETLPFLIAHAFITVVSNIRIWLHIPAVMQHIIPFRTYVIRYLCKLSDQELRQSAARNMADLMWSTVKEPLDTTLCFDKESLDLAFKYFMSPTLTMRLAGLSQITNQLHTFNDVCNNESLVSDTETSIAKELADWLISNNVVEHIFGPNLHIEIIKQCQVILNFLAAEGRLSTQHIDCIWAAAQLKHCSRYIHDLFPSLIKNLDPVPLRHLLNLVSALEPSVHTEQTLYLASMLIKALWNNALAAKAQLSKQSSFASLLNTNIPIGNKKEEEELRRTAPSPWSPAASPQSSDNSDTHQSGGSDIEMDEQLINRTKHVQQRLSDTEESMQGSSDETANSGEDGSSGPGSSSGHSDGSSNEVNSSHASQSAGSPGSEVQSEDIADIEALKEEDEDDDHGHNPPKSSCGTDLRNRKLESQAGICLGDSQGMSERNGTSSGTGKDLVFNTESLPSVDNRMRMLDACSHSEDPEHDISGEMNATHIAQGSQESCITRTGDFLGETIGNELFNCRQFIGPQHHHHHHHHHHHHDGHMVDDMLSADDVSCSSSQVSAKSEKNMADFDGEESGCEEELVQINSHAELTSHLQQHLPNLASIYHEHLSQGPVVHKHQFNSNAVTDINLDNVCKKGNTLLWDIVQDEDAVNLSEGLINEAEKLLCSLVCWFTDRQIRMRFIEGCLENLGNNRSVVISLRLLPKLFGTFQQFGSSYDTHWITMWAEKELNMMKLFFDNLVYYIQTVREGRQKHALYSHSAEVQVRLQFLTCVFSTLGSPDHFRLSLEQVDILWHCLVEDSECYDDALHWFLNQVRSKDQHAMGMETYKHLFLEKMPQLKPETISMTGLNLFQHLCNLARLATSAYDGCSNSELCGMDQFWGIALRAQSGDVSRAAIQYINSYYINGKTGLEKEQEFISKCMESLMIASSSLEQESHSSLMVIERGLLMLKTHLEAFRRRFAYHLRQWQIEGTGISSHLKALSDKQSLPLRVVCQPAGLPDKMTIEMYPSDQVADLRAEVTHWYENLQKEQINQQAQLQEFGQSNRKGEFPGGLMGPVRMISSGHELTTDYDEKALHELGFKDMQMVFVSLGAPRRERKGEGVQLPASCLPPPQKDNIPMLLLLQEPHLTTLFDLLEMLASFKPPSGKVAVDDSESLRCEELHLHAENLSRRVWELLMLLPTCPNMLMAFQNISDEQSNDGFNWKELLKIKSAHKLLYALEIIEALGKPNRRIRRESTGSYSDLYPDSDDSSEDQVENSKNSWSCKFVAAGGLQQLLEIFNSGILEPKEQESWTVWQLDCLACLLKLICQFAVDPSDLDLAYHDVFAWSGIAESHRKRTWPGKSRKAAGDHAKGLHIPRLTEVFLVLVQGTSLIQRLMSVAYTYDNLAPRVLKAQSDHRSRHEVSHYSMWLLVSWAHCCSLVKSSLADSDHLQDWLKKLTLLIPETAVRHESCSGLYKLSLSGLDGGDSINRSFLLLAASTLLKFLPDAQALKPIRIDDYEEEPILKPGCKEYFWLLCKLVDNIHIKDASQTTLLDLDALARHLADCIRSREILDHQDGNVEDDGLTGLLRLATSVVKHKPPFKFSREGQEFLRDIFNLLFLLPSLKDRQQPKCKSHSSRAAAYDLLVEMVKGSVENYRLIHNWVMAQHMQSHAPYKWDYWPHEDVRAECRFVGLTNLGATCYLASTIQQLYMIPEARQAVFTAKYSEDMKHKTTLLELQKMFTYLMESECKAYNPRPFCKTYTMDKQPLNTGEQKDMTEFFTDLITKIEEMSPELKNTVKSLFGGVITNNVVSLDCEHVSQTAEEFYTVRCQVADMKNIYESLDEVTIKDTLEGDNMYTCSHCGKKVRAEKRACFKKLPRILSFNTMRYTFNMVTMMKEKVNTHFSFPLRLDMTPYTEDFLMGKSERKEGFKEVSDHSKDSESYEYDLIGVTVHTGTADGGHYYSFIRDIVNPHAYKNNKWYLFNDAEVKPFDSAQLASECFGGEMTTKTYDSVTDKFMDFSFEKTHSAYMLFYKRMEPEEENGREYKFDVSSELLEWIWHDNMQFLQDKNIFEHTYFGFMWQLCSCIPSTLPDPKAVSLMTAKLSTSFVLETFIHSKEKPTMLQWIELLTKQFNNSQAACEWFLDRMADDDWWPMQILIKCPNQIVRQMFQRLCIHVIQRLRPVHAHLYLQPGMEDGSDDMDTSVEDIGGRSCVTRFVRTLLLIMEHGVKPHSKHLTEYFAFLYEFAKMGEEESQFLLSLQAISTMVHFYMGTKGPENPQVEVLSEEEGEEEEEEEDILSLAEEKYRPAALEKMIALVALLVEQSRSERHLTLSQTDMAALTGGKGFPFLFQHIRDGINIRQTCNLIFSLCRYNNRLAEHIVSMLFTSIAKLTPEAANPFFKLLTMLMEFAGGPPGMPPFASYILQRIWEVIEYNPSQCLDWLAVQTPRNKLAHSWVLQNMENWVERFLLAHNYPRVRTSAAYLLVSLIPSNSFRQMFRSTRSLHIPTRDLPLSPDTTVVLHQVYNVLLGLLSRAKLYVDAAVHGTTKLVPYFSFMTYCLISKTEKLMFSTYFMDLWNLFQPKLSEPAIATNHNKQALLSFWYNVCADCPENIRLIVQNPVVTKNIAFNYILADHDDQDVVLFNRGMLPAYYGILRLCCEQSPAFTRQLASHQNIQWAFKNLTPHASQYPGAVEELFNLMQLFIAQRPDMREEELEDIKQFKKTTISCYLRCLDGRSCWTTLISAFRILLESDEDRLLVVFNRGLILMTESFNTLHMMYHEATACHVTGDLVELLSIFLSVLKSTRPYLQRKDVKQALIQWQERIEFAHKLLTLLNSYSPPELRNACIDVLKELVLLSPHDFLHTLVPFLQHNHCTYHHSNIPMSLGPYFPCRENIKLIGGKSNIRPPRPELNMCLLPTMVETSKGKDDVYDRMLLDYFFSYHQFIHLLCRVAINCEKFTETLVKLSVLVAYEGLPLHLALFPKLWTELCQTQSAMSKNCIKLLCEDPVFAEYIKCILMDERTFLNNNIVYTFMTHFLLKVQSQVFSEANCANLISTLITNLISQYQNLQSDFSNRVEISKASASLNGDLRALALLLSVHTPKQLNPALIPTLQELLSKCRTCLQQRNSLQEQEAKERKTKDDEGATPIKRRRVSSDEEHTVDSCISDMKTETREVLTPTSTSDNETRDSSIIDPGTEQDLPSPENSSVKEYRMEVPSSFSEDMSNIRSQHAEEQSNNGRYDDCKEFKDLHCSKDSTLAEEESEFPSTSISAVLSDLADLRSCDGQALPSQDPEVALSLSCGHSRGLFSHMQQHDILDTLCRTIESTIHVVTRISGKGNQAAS
How it was run: (§1)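 In triplicate, 495 µg of HEK293T lysate per sample was incubated with fragment at 200 µM or vehicle for 3 h. Biotin-Ahx-Ub-VS was then added to 0.5 µM final for 1 h, and labelled DUBs were captured with NeutrAvidin, digested with LysC and trypsin, and measured by diaPASEF LC-MS/MS. Data are average log2 fragment/vehicle ratios by unpaired t-test from global-median-normalised Spectronaut label-free quantities, restricted to proteins with ≥2 unique peptides.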

USP36 = biological target: T1, USP36 (UniProt Q9P275)
T1 sequence (whole entry): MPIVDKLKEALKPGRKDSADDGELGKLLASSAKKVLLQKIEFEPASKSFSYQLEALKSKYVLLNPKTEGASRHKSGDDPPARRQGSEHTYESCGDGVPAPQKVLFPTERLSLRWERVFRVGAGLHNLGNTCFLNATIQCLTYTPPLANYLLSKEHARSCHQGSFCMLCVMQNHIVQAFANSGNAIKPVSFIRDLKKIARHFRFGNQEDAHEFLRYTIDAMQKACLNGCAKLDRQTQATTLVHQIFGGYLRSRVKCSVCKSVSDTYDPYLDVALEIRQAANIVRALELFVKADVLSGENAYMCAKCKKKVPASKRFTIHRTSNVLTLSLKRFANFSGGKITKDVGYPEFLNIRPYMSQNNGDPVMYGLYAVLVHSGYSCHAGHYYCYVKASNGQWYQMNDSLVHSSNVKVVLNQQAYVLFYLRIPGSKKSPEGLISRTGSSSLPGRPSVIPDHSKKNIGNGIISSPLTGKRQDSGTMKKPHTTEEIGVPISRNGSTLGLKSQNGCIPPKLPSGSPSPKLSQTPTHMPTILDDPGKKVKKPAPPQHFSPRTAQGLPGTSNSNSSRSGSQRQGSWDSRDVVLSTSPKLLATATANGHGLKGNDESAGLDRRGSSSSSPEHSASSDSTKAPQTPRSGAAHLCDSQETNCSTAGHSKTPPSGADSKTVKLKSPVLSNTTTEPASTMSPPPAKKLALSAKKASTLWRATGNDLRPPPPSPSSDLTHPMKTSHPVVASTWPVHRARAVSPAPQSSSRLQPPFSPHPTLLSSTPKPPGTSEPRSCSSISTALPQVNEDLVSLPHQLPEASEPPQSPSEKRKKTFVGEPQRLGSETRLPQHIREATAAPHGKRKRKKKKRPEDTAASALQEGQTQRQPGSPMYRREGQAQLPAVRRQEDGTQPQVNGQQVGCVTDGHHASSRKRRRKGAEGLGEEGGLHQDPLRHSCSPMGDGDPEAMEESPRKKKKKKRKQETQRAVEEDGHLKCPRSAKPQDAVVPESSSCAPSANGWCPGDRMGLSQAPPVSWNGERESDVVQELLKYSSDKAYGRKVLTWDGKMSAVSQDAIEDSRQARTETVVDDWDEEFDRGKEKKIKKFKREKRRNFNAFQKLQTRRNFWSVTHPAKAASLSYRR
How it was run: as §1

USP38 = biological target: T2, USP38 (UniProt Q8NB14)
T2 sequence (whole entry): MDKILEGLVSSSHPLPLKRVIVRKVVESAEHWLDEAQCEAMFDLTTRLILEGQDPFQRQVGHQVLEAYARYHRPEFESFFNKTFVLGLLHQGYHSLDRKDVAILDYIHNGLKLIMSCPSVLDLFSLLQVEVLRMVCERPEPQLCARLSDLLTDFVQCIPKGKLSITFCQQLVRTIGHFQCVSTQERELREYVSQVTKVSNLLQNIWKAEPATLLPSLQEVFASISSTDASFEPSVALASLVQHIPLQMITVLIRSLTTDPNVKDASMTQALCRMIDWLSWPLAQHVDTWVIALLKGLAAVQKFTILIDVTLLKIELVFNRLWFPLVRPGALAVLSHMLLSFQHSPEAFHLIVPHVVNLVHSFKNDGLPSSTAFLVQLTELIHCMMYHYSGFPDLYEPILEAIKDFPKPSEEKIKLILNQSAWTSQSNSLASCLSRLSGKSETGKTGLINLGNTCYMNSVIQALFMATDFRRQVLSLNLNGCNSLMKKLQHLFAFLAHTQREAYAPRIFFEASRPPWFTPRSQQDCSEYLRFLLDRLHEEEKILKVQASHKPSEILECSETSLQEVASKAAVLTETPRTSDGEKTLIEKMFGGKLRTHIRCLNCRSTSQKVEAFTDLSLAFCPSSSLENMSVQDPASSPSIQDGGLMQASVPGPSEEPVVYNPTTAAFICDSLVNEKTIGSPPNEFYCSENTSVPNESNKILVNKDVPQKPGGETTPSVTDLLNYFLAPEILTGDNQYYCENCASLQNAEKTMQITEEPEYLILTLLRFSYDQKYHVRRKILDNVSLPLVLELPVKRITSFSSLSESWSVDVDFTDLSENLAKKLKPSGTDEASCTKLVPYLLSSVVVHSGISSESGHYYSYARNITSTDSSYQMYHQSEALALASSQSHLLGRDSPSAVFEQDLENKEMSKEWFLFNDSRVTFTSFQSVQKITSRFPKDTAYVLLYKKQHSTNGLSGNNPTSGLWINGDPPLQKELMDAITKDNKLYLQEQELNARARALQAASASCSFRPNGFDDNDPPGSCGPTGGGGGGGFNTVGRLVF
How it was run: as §1

USP39 = biological target: T3, USP39 (UniProt Q53GS9)
T3 sequence (whole entry): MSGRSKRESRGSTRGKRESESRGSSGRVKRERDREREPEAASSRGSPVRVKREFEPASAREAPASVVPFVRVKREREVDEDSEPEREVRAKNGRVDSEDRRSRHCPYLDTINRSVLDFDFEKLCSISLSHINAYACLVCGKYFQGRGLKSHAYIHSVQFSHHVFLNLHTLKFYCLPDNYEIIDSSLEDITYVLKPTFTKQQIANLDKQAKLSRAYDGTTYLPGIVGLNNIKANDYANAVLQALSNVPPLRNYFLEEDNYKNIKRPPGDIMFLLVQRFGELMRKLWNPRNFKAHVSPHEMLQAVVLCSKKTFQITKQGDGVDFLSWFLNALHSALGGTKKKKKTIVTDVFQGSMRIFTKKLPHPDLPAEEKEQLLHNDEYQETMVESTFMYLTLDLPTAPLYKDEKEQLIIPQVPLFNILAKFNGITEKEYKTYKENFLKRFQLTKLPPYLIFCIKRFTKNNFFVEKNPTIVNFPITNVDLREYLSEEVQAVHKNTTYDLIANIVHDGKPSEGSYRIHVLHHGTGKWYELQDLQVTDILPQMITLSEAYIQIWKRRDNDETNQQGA
How it was run: as §1

USP4 = biological target: T4, USP4 (UniProt Q13107)
T4 sequence (whole entry): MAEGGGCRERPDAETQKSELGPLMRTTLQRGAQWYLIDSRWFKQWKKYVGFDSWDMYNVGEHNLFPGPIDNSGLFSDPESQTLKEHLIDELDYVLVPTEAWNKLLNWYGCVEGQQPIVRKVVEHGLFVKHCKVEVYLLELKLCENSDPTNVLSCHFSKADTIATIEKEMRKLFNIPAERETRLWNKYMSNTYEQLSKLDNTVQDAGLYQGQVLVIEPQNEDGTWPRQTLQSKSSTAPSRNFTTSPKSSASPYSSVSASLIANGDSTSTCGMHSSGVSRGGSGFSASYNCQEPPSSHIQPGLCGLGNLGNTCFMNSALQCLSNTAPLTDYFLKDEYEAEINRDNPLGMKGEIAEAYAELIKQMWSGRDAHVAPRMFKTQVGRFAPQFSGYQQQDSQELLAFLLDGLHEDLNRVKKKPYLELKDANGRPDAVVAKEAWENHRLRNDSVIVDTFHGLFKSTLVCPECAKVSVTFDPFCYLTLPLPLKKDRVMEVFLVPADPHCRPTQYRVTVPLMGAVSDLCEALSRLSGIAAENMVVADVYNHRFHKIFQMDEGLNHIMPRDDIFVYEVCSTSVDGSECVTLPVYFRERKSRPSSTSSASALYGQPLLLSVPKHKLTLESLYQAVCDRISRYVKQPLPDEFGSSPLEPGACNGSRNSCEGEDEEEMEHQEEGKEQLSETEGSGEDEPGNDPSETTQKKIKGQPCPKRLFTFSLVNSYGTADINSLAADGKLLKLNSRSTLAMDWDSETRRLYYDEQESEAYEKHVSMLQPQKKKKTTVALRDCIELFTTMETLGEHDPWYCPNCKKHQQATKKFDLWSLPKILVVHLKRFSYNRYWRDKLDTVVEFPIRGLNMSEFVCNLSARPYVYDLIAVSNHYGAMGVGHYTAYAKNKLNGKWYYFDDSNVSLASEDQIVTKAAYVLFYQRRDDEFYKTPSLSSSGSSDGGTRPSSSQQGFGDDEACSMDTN
How it was run: as §1

Measured: log2 ratio of Biotin-Ahx-Ub-VS probe labelling

COc1ccc(-c2csc(NC(=O)CCl)n2)cc1
inactive: USP34 -0.405 | USP36 -0.137 | USP38 -0.188 | USP39 0.0959 | USP4 -0.299
